# Assay results published in the supplement of paper PMC6522484.
# ± gives the standard deviation of the averaged measurements.
# Experiments:
# [1] = tested on: DLD1; assay: cell viability (CellTiter-Glo) relative to plate median (fraction of plate median); higher = more viable cells; conditions: 5 µM; treatment time 24 h; reporter: 7TFP
# How it was run: (§1)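 Per-well firefly luciferase or CellTiterGlo luminescence, normalised to the plate median, is what is reported. It was measured in colorectal cancer cells with stable lentiviral TCF/Wnt firefly luciferase reporters after a 24 h treatment with library compounds at a final 5 µM. The mean of two independent replicates is given.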
# [2] = tested on: HCT116; assay: as above; conditions: 5 µM; treatment time 24 h; reporter: TCF4/Wnt
# How it was run: as §1
# [3] = tested on: SW480; assay: as above; conditions: 5 µM; treatment time 24 h; reporter: 7TFP
# How it was run: as §1
# [4] = tested on: DLD1; assay: TCF/Wnt firefly luciferase reporter signal relative to plate median (fraction of plate median); higher = higher Wnt reporter signal; conditions: 5 µM; treatment time 24 h; reporter: 7TFP
# How it was run: as §1
# [5] = tested on: SW480; assay: as above; conditions: 5 µM; treatment time 24 h; reporter: 7TFP
# How it was run: as §1
SMILES,cell viability [1],cell viability [2],cell viability [3],TCF/Wnt firefly luciferase reporter signal [4],TCF/Wnt firefly luciferase reporter signal [5]
C[C@H]1[C@H](C)CC[C@]2(CO)CC[C@]3(C)C(=CC[C@@H]4[C@@]5(C)CC[C@H](O)C(C)(C)[C@@H]5CC[C@]43C)[C@H]12,1 ± 0.042,1.02 ± 0.12,1 ± 0.05,0.871 ± 0.16,0.915 ± 0.048
OCc1c[nH]c2ccccc12,1.01,0.93 ± 0.03,0.948 ± 0.042,1.06 ± 0.064,0.992 ± 0.026
Cc1cc(O)cc(=O)o1,1.05 ± 0.064,1.07 ± 0.05,1.04 ± 0.028,0.988 ± 0.1,1.03 ± 0.21
N[C@@H](Cc1ccc(O)c(O)c1)C(=O)O,1.075 ± 0.0071,1.03 ± 0.064,0.99 ± 0.071,1.01 ± 0.04,1.09 ± 0.042
CC(=O)N(c1onc(C)c1C)S(=O)(=O)c1ccc(N)cc1,1.02 ± 0.034,1.05 ± 0.19,0.935 ± 0.06,0.933 ± 0.0014,0.985 ± 0.021
O=C(/C=C/c1ccc(O)c(O)c1)OCCc1ccccc1,0.892 ± 0.031,0.94 ± 0.039,0.963 ± 0.023,0.948 ± 0.059,0.9925 ± 0.0078
O=c1c(-c2ccc(O)cc2)coc2cc(O)ccc12 [Daidzein (Biofocus)],1.02 ± 0.03,1.16 ± 0.11,1.05 ± 0.057,1.11 ± 0.11,0.976 ± 0.091
CCOC(=O)CCC(=O)O[C@H]1[C@H](O[C@@H]2[C@@H](C)[C@H](O[C@H]3C[C@@](C)(OC)[C@@H](O)[C@H](C)O3)[C@@H](C)C(=O)O[C@H](CC)[C@@](C)(O)[C@H](O)[C@@H](C)C(=O)[C@H](C)C[C@@]2(C)O)O[C@H](C)C[C@@H]1N(C)C,1.065 ± 0.0071,1.01 ± 0.096,1.01 ± 0.021,1.005 ± 0.0071,0.94 ± 0.025
COC1C(OC(C)=O)C(C)OC(OC2C(Oc3cccc4c(OC(C)=O)c5c(=O)oc6ccc(C)c7c(=O)oc(c34)c5c67)OC(C)C(OC(C)=O)C2OC(C)=O)C1OC(C)=O (stereo not given) [Chartreusin-pentaacetate],0.99 ± 0.028,1.04 ± 0.14,0.932 ± 0.03,1.095 ± 0.0071,1.1 ± 0.11
CC(C)[C@@H]1CC[C@@H](C)C[C@H]1OC(=O)c1ccccc1,1.01 ± 0.025,1.03 ± 0.057,1.06 ± 0.042,1.01 ± 0.19,0.996 ± 0.02
COC(=O)C1=C(C)NC(C)=C(C(=O)OCCN(C)Cc2ccccc2)C1c1cccc([N+](=O)[O-])c1 (stereo not given),0.914 ± 0.074,1.02 ± 0.1,0.98 ± 0.042,0.941 ± 0.13,0.951 ± 0.065
CC(C)C(=O)Nc1ccc([N+](=O)[O-])c(C(F)(F)F)c1,1.055 ± 0.0071,0.984 ± 0.037,1.02 ± 0.029,0.924 ± 0.047,0.9955 ± 0.0064
COc1cc(NS(C)(=O)=O)ccc1Nc1c2ccccc2nc2ccccc12,1.11 ± 0.14,0.83 ± 0.09,1.03 ± 0.035,0.973 ± 0.053,0.841 ± 0.11
"CC[C@H](C)C(=O)O[C@H]1C[C@@H](C)C=C2C=C[C@H](C)[C@H](CC[C@@H]3C[C@@H](O)CC(=O)O3)[C@H]21 [Mevinolin, Lovastatin]",0.966 ± 0.1,0.931 ± 0.048,0.942 ± 0.017,0.836 ± 0.26,0.943 ± 0.029
NCC(O)CC(=O)O (stereo not given),1.035 ± 0.0071,1.04 ± 0.09,0.965 ± 0.028,1.04 ± 0.035,1.07 ± 0.035
CC(=O)OCC(OC(C)=O)C(OC(C)=O)C(OC(C)=O)C(OC(C)=O)C(COC(C)=O)OC(C)=O (stereo not given),1.06 ± 0.071,1 ± 0.066,1.045 ± 0.0071,0.987 ± 0.047,0.96 ± 0.037
Cc1ccnc(NS(=O)(=O)c2ccc(N)cc2)n1,0.968 ± 0.059,0.974 ± 0.052,0.953 ± 0.04,0.924 ± 0.019,0.929 ± 0.1
OC(c1cc(C(F)(F)F)nc2c(C(F)(F)F)cccc12)C1CCCCN1 (stereo not given),0.953 ± 0.033,1.005 ± 0.0071,1.02 ± 0.051,1.18 ± 0.028,1.11 ± 0.057
COc1c(O)cc2oc3cc(O)c(CC=C(C)C)c(O)c3c(=O)c2c1CC=C(C)C [alpha-MANGOSTIN],1.055 ± 0.0071,1.15 ± 0.021,1.01 ± 0.015,1.04 ± 0.24,0.941 ± 0.076
COc1cc2oc3cc(OC)c(OC)c(CC=C(C)C)c3c(=O)c2c(OC)c1CC=C(C)C,1.03 ± 0.028,1.08 ± 0.13,1.035 ± 0.0071,1.23 ± 0.12,1.02 ± 0.06
C=C1CC[C@@H]2[C@](C)(CO)[C@H](O)CC[C@@]2(C)[C@@H]1C/C=C1/C(=O)OC[C@H]1O,1.03 ± 0.021,0.963 ± 0.052,1.02 ± 0.014,1.06 ± 0.042,0.987 ± 0.033
CC(C)(C)NCC(O)c1cc(O)cc(O)c1 (stereo not given),1.045 ± 0.0071,1.02 ± 0.061,1.09 ± 0.028,0.999 ± 0.03,1.03 ± 0.13
CCN(CC)CCOC(=O)C(c1ccccc1)C1CCCCC1 (stereo not given),0.986 ± 0.0071,0.938 ± 0.13,0.978 ± 0.046,0.996 ± 0.0057,1.05 ± 0.075
c1ccc2c(c1)CN1CCCC1=N2,1.03 ± 0.028,1.09 ± 0.24,0.998 ± 0.032,0.935 ± 0.15,0.944 ± 0.064
CC(C)C[C@@H]1NC(=O)CNC1=O [Cyclo(leucylglycyl)],0.991 ± 0.042,1.05 ± 0.057,0.949 ± 0.072,0.956 ± 0.028,0.935 ± 0.044
O=C(O)C1(C(=O)O)CCC1.[NH2-].[NH2-].[Pt+2],1.02 ± 0.059,1.08 ± 0.15,0.97 ± 0.028,1.15 ± 0.099,1 ± 0.039
CC(Cc1cccc(C(F)(F)F)c1)NCCOC(=O)c1ccccc1 (stereo not given),0.984 ± 0.023,0.993 ± 0.011,0.955 ± 0.032,1.22 ± 0.057,1.14 ± 0.021
COc1ccc2c(=O)c(-c3cc4c(cc3OC)OCO4)coc2c1,0.995 ± 0.093,1.01 ± 0.053,1.04 ± 0.035,1.03 ± 0.042,1.14 ± 0.014
O=S(=O)(O)c1cc(N=C=S)ccc1/C=C/c1ccc(N=C=S)cc1S(=O)(=O)O,0.952 ± 0.046,0.9585 ± 0.0064,1.01 ± 0.03,0.981 ± 0.11,1.05 ± 0.064
